Measurements: PubChem BioAssay (Tox21)
Records with an inconclusive call do not appear. The source made the active and inactive calls. Unless noted, calls follow the shape of the full dose curve.

Legend:
[1] = Nuclear factor erythroid 2-related factor 2/antioxidant responsive element (Nrf2/ARE) small molecule agonists: qHTS cell viability counter screen in human keratinocytes (AID 1919968; active = well fitted curve in the direction sought with a large enough effect in the repeat runs; an effect the other way counts as inactive or inconclusive; also: nearly all actives have a fitted effect of over 55% in size; also: potency is read from the fitted curve at half-maximal effect)
How it was run: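 After a 5 h attachment period, ARE-reporter keratinocytes were dosed with compounds in DMSO and then cultured 23 h at 37 C. Cell viability came from CellTiter-Fluor signal read after a further 1 h.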

[2] = Nuclear factor erythroid 2-related factor 2/antioxidant responsive element (Nrf2/ARE) small molecule agonists: luciferase reporter gene qHTS assay in human keratinocytes (AID 1919969); also: nearly all actives have a fitted effect of over 35% in size; also: potency is read from the fitted curve at half-maximal effect
[3] = molecular target: Gonadotropin-releasing hormone receptor (Homo sapiens) (UniProt P30968); assay: Human gonadotropin-releasing hormone receptor (GnRHR) small molecule agonists, calcium flux assay in GnRHR-HEK293 cells (AID 1920063); also: nearly all actives have a fitted effect of over 35% in size
How it was run: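 We seeded human GnRHR-expressing HEK293 cells for 18 hours, loaded them with calcium dye for an hour at 37 C, added test compounds, and recorded fluorescence intensity kinetically for three minutes.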

[4] = molecular target: KiSS-1 receptor (Homo sapiens) (UniProt Q969F8); assay: Human kisspeptin (KISS1R) small molecule agonists, calcium flux assay in KISS1R-HEK293 cells (AID 1920064; active = well fitted curve in the direction sought with a large enough effect in the repeat runs; an effect the other way counts as inactive or inconclusive)
How it was run: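 Kinetic calcium assay, 1 s sampling over 3 min at Ex/Em 480/540, in HEK293 cells engineered with human KISS1R; compounds delivered in DMSO after 1 h dye loading.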

[5] = G protein-coupled receptor (GPCR) small molecule agonists, calcium flux assay: HEK293 wild type cell line counter screen (AID 1920065)
How it was run: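 Calcium-sensitive dye, loaded 1 h at 37 C into cells cultured 18 h, reports compound-evoked calcium release as fluorescence (Ex/Em 480/540), measured over 3 min. Agonist mode; 15-point titrations, triplicate.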

[6] = p53 small molecule agonists, cell-based qHTS assay with human liver microsomes (AID 1963577);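 also: p53 response element beta-lactamase reporter cells with liver microsomes plus NADPH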
How it was run: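 Steps: plate p53RE-bla cells, incubate 5 h at 37 C; add compound in DMSO; add microsomes (0.5 mg/mL final) and NADPH (0.5 mg/mL final); incubate 16 h at 37 C; add LiveBLAzer, 2 h RT; read fluorescence.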

[7] = p53 small molecule agonists, cell-based qHTS assay with rat liver microsomes (AID 1963578)
How it was run: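 Metabolic activation is supplied by rat liver microsomes with NADPH (each 0.5 mg/mL final). p53RE-bla cells incubate with compound 16 h at 37 C; reporter activity is measured by LiveBLAzer fluorescence.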

[8] = p53 small molecule agonists, cell-based qHTS assay with human liver microsomes: qHTS cell viability counter screen (AID 1963579); also: nearly all actives have a fitted effect of over 45% in size
How it was run: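 After the 460/530 nm beta-lactamase read, CellTiter-Glo was added to the same wells and luminescence measured after 30 min at room temperature, giving viability of p53RE-bla cells treated 16 h with compounds plus microsomes and NADPH.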

[9] = p53 small molecule agonists, cell-based qHTS assay with rat liver microsomes: qHTS cell viability counter screen (AID 1963580); also: nearly all actives have a fitted effect of over 45% in size
How it was run: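 p53RE-bla HCT-116 cells were exposed 16 h at 37 C to compounds with rat liver microsomes (0.5 mg/mL) and NADPH (0.5 mg/mL). Viability was measured in the same wells as ATP content by CellTiter-Glo luminescence.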

[10] = p53 small molecule agonists, cell-based qHTS assay: qHTS cell viability counter screen (AID 1963581); also: nearly all actives have a fitted effect of over 45% in size
How it was run: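 Following 5 h attachment, HCT-116 p53RE-bla cells took up compound for 16 h at 37 C; the reporter was read with B/G FRET substrate (2 h RT), and viability then via CellTiter-Glo ATP luminescence.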

[11] = p53 small molecule agonists, cell-based qHTS assay (AID 1963582; active = well fitted activation curve with a large enough effect in the signal ratio in the repeat runs, not every such curve was filed as active; the % refers to the signal ratio)
How it was run: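 In this cell-based concentration-response screen, a p53 response element drives beta-lactamase; cells received DMSO-borne compounds after 5 h culture and were incubated a further 16 h before FRET substrate development.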

[12] = molecular target: 5-hydroxytryptamine receptor 2A (Homo sapiens) (UniProt P28223); assay: 5-hydroxytryptamine receptor 2A (HTR2A) small molecule antagonists, cell-based qHTS assay (AID 1963586); also: nearly all actives have a fitted effect of over 45% in size; also: potency is read from the fitted curve at half-maximal effect
How it was run: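 Antagonist-mode intracellular calcium assay: DOI (4 nM) added after 5 min compound pre-incubation at room temperature to dye-loaded HTR2A-CHO cells. Fluorescence followed for 3 min, sampled every second.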

[13] = molecular target: 5-hydroxytryptamine receptor 2A (Homo sapiens) (UniProt P28223); assay: 5-hydroxytryptamine receptor 2A (HTR2A) small molecule agonists, cell-based qHTS assay (AID 1963587); also: nearly all actives have a fitted effect of over 30% in size; also: potency is read from the fitted curve at half-maximal effect
How it was run: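 CHO cells stably expressing human HTR2A, plated 18 h, loaded with calcium dye 1 h at 37 C. Agonist mode: compounds added and intracellular calcium fluorescence recorded kinetically for 2 min at 1 sec intervals.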

[14] = molecular target: Muscarinic acetylcholine receptor M1 (Homo sapiens) (UniProt P11229); assay: Cholinergic receptor muscarinic 1 (CHRM1) small molecule antagonists, cell-based qHTS assay (AID 1963588); also: nearly all actives have a fitted effect of over 40% in size
How it was run: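 CHRM1-CHO calcium-flux assay, antagonist mode. Cells were seeded 18 h, dye-loaded 1 h at 37 C and given compound for 5 min at RT, then acetylcholine was added at 50nM. FDSS fluorescence was read 3 min; 15 concentrations, three runs.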

[15] = molecular target: Muscarinic acetylcholine receptor M1 (Homo sapiens) (UniProt P11229); assay: Cholinergic receptor muscarinic 1 (CHRM1) small molecule agonists, cell-based qHTS assay (AID 1963589); also: nearly all actives have a fitted effect of over 35% in size
How it was run: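 Measures agonist-induced intracellular calcium rise. Stable human CHRM1 CHO line, 1 h dye load at 37 C, compounds from DMSO, kinetic fluorescence read.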

[16] = cAMP Responsive Elements (CRE) small molecule agonists, cell-based qHTS assay (AID 1963590)
How it was run: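 A CRE-responsive beta-lactamase reporter in HEK 293T cells was used. Treatment ran 3 h at 37 C; detection used LiveBLAzer B/G FRET substrate for 2 h at room temperature.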

[17] = cAMP Responsive Elements (CRE) small molecule antagonists, cell-based qHTS assay (AID 1963591; active = well fitted inhibition curve with a large enough effect in the signal ratio in the repeat runs, not every such curve was filed as active; the % refers to the signal ratio)
How it was run: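 HEK293T cells carrying a CRE-driven beta-lactamase reporter receive compound and NKH477 (0.25 uM final) for 3 h. Fluorescence from LiveBLAzer B/G FRET substrate is read after 2 h at room temperature.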

[18] = molecular target: Beta-2 adrenergic receptor (Homo sapiens) (UniProt P07550); assay: Adrenergic beta2 receptor (ADRB2) small molecule antagonists, cell-based qHTS assay (AID 1963592); also: nearly all actives have a fitted effect of over 50% in size; also: potency is read from the fitted curve at half-maximal effect
How it was run: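 Cells (CHO, stable ADRB2 overexpression) incubated 18-20hr at 37C; compounds added from DMSO; agonist mix (1nM isoproterenol, 100uM IBMX, 25uM Ro-20-1724) added; 0.5hr RT; d2-cAMP and anti-cAMP-cryptate added; 1hr RT; 665/615 nm read.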

[19] = molecular target: D(2) dopamine receptor (Homo sapiens) (UniProt P14416); assay: Dopamine D2 receptor (DRD2) small molecule agonists, cell-based qHTS assay (AID 1963594); also: nearly all actives have a fitted effect of over 35% in size
How it was run: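 HEK293 cells stably expressing human DRD2, pre-treated with PDE inhibitor Ro20-1724 (0.1 mM final) and compound 10 min at room temperature, then stimulated with NKH477 (200nM […]) for 30 min. cAMP read by HTRF (665/620 nm).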

[20] = molecular target: D(2) dopamine receptor (Homo sapiens) (UniProt P14416); assay: Dopamine D2 receptor (DRD2) small molecule antagonists, cell-based qHTS assay (AID 1963595; active = well fitted inhibition curve with a large enough effect in the signal ratio in the repeat runs, with a control signal flat; the % refers to the signal ratio)
How it was run: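 Readout: HTRF cAMP, cAMP-d2 competing with cellular cAMP for anti-cAMP cryptate, read after 1 h. Cells: DRD2-HEK293. Conditions: 0.1 mM Ro20-1724, 12 nM quinpirole, 200 nM NKH477, 30 min RT.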

Measured: Potency

Chain of 5-hydroxytryptamine receptor 2A (Homo sapiens) (P28223 whole entry, looked up): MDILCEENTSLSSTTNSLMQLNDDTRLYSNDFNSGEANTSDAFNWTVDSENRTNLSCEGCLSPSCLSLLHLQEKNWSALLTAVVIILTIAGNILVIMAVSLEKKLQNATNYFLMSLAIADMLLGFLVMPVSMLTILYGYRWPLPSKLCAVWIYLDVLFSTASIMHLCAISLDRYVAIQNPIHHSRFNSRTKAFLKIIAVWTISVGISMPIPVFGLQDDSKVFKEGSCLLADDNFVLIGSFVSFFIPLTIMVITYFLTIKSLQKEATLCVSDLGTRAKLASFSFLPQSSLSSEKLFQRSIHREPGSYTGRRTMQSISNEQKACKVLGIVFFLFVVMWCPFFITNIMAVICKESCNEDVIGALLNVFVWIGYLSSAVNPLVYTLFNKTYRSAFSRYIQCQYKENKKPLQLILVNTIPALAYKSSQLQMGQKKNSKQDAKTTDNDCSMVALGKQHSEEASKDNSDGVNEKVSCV
Chain of KiSS-1 receptor (Homo sapiens) (Q969F8 whole entry, looked up): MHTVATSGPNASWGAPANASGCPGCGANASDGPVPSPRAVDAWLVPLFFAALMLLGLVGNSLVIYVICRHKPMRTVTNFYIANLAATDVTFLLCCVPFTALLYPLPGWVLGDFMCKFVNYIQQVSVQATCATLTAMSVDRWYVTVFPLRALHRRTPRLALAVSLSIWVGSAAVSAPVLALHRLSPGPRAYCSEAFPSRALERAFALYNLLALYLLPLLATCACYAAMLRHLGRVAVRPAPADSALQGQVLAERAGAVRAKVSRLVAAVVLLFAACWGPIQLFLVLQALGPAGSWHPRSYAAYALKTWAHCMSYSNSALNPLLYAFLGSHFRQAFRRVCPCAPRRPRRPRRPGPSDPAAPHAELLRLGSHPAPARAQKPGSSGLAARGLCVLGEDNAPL
Chain of D(2) dopamine receptor (Homo sapiens) (P14416 whole entry, looked up): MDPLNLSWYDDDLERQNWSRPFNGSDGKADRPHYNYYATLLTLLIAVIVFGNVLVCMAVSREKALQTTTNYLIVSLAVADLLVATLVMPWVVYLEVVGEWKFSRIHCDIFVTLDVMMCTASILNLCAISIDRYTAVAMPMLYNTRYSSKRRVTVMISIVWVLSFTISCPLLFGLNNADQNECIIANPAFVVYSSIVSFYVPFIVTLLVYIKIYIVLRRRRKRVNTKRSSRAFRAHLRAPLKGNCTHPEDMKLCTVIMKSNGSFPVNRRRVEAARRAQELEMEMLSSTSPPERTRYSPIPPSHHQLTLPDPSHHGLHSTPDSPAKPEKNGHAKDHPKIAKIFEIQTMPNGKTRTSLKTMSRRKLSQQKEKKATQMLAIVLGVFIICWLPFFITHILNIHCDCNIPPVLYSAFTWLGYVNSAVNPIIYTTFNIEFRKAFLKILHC
Chain of Gonadotropin-releasing hormone receptor (Homo sapiens) (P30968 whole entry, looked up): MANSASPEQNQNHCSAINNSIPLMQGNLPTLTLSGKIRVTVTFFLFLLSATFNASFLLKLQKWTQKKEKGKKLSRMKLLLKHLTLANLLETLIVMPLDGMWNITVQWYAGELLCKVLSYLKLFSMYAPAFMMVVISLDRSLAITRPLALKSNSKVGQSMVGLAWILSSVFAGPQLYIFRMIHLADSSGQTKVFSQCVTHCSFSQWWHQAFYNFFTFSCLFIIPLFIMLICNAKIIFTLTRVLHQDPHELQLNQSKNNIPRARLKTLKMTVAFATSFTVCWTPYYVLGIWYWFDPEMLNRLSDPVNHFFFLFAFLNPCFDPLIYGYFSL
Chain of Muscarinic acetylcholine receptor M1 (Homo sapiens) (P11229 whole entry, looked up): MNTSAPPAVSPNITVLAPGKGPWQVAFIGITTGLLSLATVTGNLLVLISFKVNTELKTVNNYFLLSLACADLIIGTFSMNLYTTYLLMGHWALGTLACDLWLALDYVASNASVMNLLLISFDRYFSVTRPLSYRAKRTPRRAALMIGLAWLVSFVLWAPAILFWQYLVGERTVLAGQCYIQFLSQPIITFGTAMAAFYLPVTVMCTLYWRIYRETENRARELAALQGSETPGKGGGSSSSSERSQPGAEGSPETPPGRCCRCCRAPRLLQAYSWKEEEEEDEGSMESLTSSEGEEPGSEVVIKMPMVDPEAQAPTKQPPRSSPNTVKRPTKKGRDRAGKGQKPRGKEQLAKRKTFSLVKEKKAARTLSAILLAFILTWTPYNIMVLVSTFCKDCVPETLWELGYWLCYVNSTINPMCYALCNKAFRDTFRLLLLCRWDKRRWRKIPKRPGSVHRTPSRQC
Chain of Beta-2 adrenergic receptor (Homo sapiens) (P07550 whole entry, looked up): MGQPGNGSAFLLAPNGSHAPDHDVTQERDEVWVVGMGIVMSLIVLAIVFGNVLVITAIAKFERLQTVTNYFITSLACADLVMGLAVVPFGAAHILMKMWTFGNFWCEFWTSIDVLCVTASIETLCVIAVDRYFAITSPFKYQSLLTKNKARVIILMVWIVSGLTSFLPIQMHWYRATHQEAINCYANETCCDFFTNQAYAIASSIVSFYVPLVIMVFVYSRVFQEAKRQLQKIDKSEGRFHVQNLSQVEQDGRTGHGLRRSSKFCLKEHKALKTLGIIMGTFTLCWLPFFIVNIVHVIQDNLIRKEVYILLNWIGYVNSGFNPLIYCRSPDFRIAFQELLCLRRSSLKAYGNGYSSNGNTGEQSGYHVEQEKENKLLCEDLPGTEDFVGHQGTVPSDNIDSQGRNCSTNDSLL

O=C=NC1CCCCC1
inactive: all assays above

CC(C=O)Cc1ccc2c(c1)OCO2 (stereo not given)
inactive: all assays above

CN(C)C(=O)Nc1ccc(Cl)cc1
inactive: all assays above

Cc1ccc(Cl)c(O)c1
inactive: all assays above

CC(C)N1C(=O)c2ccccc2NS1(=O)=O
inactive: all assays above

c1cc2c(c(N3CCNCC3)c1)OCCO2
active: [12] 0.729 µM | [13] 0.0601 µM | [18] 15 µM
inactive: all other assays above

C=Cc1cccc(CCl)c1
inactive: all assays above

CCC(C)C(C)(COC(N)=O)COC(N)=O (stereo not given)
inactive: all assays above

CC(C)OC(=S)S
active: [1] 30.6 µM | [2] 15.4 µM
inactive: all other assays above

Cl/C=C\CCl
inactive: all assays above

CCCCOP(=O)(CCCC)OCCCC
active: [13] 19.5 µM
inactive: all other assays above

OCCSCSCCO
inactive: all assays above

CC(C)CCON=O
inactive: all assays above

O=Cc1ccc(Cl)cc1Cl
inactive: all assays above

COC(=O)c1ccccc1C(=O)OC
inactive: all assays above
